The record followed here is PubChem BioAssay (NCI).

The panel holds about 83,000 compounds, 20% with a hit somewhere; the sample as a whole holds those more often.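 The endpoint reported here, percent growth, reads 100 for growth as untreated, 0 for no net growth and -100 for all cells dead.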 A number with no mark means an inactive call. The source made the active and inactive calls. The calls were made as follows: active = growth percent below 10; inactive = the rest.

Holding throughout (test): NCI-60 one-dose screen, 48 h (100 = growth as untreated, 0 = no growth, -100 = all killed)
What all share (details): 10 µM unless noted

Experiment [1] relates to DU-145 prostate.
For experiment [2], the system named is K-562 leukemia.
For experiment [3], the system named is MALME-3M melanoma.
The subject of experiment [4] is MDA-MB-231 breast.
The subject of experiment [5] is RXF 393 renal.
Experiment [6] deals with SF-268 CNS.
Experiment [7] deals with SF-295 CNS.
The subject of experiment [8] is SF-539 CNS.
In experiment [9] the test system is UACC-257 melanoma.
Experiment [10] has as its system M14 melanoma.

In the case of `COc1cccc2c1CN(C(=O)c1ccc(O)c(C(=O)N3Cc4ccc(OCCC[P+](c5ccccc5)(c5ccccc5)c5ccccc5)cc4C3)c1)C2`, the growth is 89.1% in experiment [1]; 22.6% in [2]; 70.8% in [3]; 86.9% in experiment [4]; 104% in experiment [5]; 80.5% in experiment [6]. Moreover, the growth was 76.3% in [7], 64.4% in experiment [8], 44.8% in experiment [9] and 89.3% in [10].

As for `CCNC(=O)N1CCc2cc(OC)c(OCCc3ccc(OC)nc3)cc2C1c1ccc(C)cc1C` (stereo not given), the growth in experiment [1] was 12%; in experiment [2], 11%; in experiment [3], 51.5%; in experiment [4], 15%; in experiment [5], 2.44% (active); in experiment [6], 20.7%. In addition, the growth in [7] is 7.92% (active); in experiment [8], 5.2% (active); in [9] it was 41.9%; in experiment [10] it was 12.9%.

For `O=C(Nc1nonc1-c1ccccc1)c1ccc(C(F)(F)F)cc1`, the growth is 92.5% in [1]; 70% in [2]; 68.5% in [3]; 85.1% in experiment [4]; 90.3% in experiment [5]; 81.6% in experiment [6]. In addition, the growth in experiment [7] was 59.7%; in experiment [8], 95.9%; in [9], 77.8%; in [10], 71.1%.

Consider `COC(=O)c1[nH]nc2c1C1(C(=O)c3cccc4cccc1c34)C(C#N)=C(N)O2` (stereo not given), for which the growth is 104% in experiment [1]; 91.2% in experiment [2]; 103% in [3]; 91.4% in experiment [4]; 93.5% in experiment [5]; 84.1% in experiment [6]. The growth in [7] was 104%; in experiment [8], 101%; in experiment [9], 103%; in experiment [10] it was 108%.

`CC(C)(C)n1cc(-c2ccnc(NCCCNS(=O)(=O)c3cccc(F)c3)n2)c(-c2ccc(Cl)c(O)c2)n1`: the growth in experiment [1] was 94.4%; in experiment [2], 59%; in experiment [3], 94%; in experiment [4], 103%; in experiment [5], 105%; in [6], 95.9%. In addition, the growth was 108% in [7], 104% in experiment [8], 114% in [9] and 94.9% in [10].

`COc1cc(OC)c(S(N)(=O)=O)cc1C(=O)/C=C/c1ccc(C)cc1`: the growth in experiment [1] is 1.29% (active); in [2] it was 7.24% (active); in experiment [3], 72.9%; in [4] it was 14.2%; in experiment [5], -28.2% (active); in experiment [6] it was 31.6%. Moreover, the growth in experiment [7] was 23.6%; in [8], 1.82% (active); in experiment [9] it was 81%; in experiment [10], 41.5%.

For `COc1ccc(C(=O)Nc2ncc(Cc3ccccc3Cl)s2)cc1`, the growth was 18.2% in experiment [1]; 7.56% (active) in experiment [2]; 57.1% in [3]; 24.9% in [4]; -2.13% (active) in experiment [5]; 43.3% in experiment [6]. Further, the growth in experiment [7] is 7.7% (active); in [8], 2.11% (active); in experiment [9], 67%; in experiment [10] it was 15.5%.

As for `c1n[nH]cc1-c1nc2ccc3[nH]ncc3c2c2c1CCCC2`, the growth in [1] is 20.4%; in experiment [2], 33.9%; in [3] it was 11.5%; in experiment [4], 49.1%; in experiment [5], -51.4% (active); in [6], 27%. Moreover, the growth in experiment [7] is 29.5%; in experiment [8], 11%; in experiment [9], 37.1%; in experiment [10], 7.13% (active).

With `N/C(=N\C(N)=N\c1nc2ccccc2s1)c1ccc2ccccc2c1`, the growth in experiment [1] was 69%; in experiment [2], 69.3%; in experiment [3] it was 91.3%; in experiment [4], 67.9%; in [5] it was 91.8%; in experiment [6], 78.9%. Besides, the growth was 74.6% in experiment [7], 102% in [8], 109% in experiment [9] and 97.5% in experiment [10].

Regarding `CCCn1cnc2c(c1=N)C(c1ccc(OC)cc1)c1sc3c(C)cccc3c1O2` (stereo not given), the growth in experiment [1] is 19.1%; in experiment [2], 13%; in experiment [3] it was 57.8%; in experiment [4] it was 27.4%; in experiment [5], -5.55% (active); in experiment [6], 39%. Further, the growth was -6.82% (active) in [7], -21.6% (active) in [8], 86.7% in experiment [9] and 2.53% (active) in experiment [10].

Turning to `CS(=O)(=O)c1ccc(-n2cc(/C=N/O)c(-c3ccccc3)n2)cc1`, the growth in experiment [1] was 83.9%; in experiment [2] it was 64.5%; in experiment [3], 97.2%; in [4], 72.4%; in experiment [5], 78.6%; in experiment [6] it was 70.9%. In addition, the growth was 87.3% in [7], 71.1% in experiment [8], 90.1% in experiment [9] and 98.1% in experiment [10].

Turning to `CN1CCN(Cc2ccc(NC(=O)c3cncc(C#Cc4cnn5cccnc45)c3)cc2C(F)(F)F)CC1`, the growth in experiment [1] is 6.94% (active); in [2], -11.5% (active); in [3], -16.7% (active); in experiment [4] it was 5.29% (active); in experiment [5], -76.5% (active); in [6] it was -5.38% (active). In addition, the growth in experiment [7] is 56.7%; in experiment [8], 14.8%; in experiment [9] it was 44.5%; in [10], -43.9% (active).

Take `c1cn2c(ccc3nc(-c4cn[nH]c4)c4c(c32)CCCC4)n1`: the growth in experiment [1] is 52%; in [2], 85.6%; in [3], 29%; in experiment [4] it was 77.1%; in [5], 43.6%; in [6], 77.5%. For the same molecule, the growth in [7] was 42.6%; in [8] it was 63.9%; in experiment [9], 63.5%; in experiment [10], 32.1%.

For `COc1ccc(CCN2C(=O)CSC2=S)cc1`, the growth in experiment [1] was 41%; in experiment [2], 51.4%; in [3], 98%; in experiment [4], 79.6%; in [5] it was 89.7%; in experiment [6] it was 100%. Besides, the growth is 97.6% in experiment [7], 84.7% in experiment [8], 98.9% in [9] and 101% in [10].

`COc1cc(-c2nc3sccn3c2-c2ccnc(S(C)(=O)=O)n2)ccc1F`: the growth in [1] is 102%; in [2] it was 89.6%; in [3] it was 4.8% (active); in [4] it was 87%; in [5], 84.5%; in experiment [6], 100%. In addition, the growth is 98.6% in experiment [7], 91.5% in [8], 96.1% in [9] and 97.9% in experiment [10].

Consider `NC(=O)c1cccc(-n2ccc3cc(NC(=O)Nc4ccc(N5CCOCC5)c(C(F)(F)F)c4)ccc32)n1`, for which the growth was 13.2% in experiment [1]; -22.9% (active) in experiment [2]; 12.3% in [3]; 16% in [4]; -46.4% (active) in experiment [5]; 3.3% (active) in experiment [6]. The growth is -45.7% (active) in experiment [7], -20.5% (active) in experiment [8], 35.7% in experiment [9] and 16.7% in [10].

Regarding `CNC(=O)c1cc(Oc2ccc3nc(NC(=O)c4ccc(N5CCOCC5)c(C(F)(F)F)c4)sc3c2)ccn1`, the growth is 98.2% in experiment [1]; 71.9% in experiment [2]; 94.2% in [3]; 84.9% in experiment [4]; -31.3% (active) in experiment [5]; 92.8% in experiment [6]. The growth was 26.5% in [7], 68.3% in [8], 96.2% in experiment [9] and 85.9% in experiment [10].

As to `CCOC(=O)c1c(Nc2ccccc2)nn2c(-c3ccc(OC)cc3)ccnc12`, the growth in experiment [1] was 90.8%; in experiment [2] it was 45.3%; in experiment [3], 87.6%; in experiment [4], 79.4%; in experiment [5], -2.68% (active); in experiment [6], 101%. The growth is 89.5% in [7], 83.8% in [8], 110% in experiment [9] and 96% in experiment [10].

Consider `O=c1[nH]c2ccccc2cc1CSc1ccccc1Nc1nccc(-c2ccc(Cl)cc2)n1`, for which the growth is 102% in [1]; 94.7% in [2]; 86.1% in experiment [3]; 84.5% in experiment [4]; 93.5% in [5]; 94.6% in [6]. The growth is 95.5% in experiment [7], 82.7% in experiment [8], 104% in experiment [9] and 108% in experiment [10].

Regarding `Cc1ccc(CSc2nc(-c3ccc(Cl)cc3)c(C#N)c(N3CCNCC3)n2)cc1`, the growth in experiment [1] was 82.6%; in [2], 3.43% (active); in experiment [3] it was 96.3%; in [4], 77.2%; in [5], 67.8%; in experiment [6] it was 79.6%. The growth is 95.4% in [7], 80.9% in experiment [8], 99.4% in experiment [9] and 98.1% in experiment [10].

`CCCCCCCn1cc2c(N[C@H](C)c3ccccc3)ncnc2n1`: the growth in experiment [1] is 98.1%; in experiment [2] it was 106%; in experiment [3] it was 94.2%; in [4], 98.4%; in experiment [5], 97.1%; in [6], 102%. Also, the growth is 94.5% in experiment [7], 98.8% in experiment [8], 110% in [9] and 99.8% in experiment [10].

As for `CN(C)CCN(C)c1ccc2ncc(C#Cc3cncc(C(=O)Nc4ccc(CN5CCN(C)CC5)c(C(F)(F)F)c4)c3)n2n1`, the growth in [1] is -59.2% (active); in [2] it was 3.58% (active); in experiment [3], 61.9%; in experiment [4] it was -53.4% (active); in experiment [5], -90.1% (active); in experiment [6] it was 64.6%. Further, the growth in experiment [7] is 83.8%; in experiment [8] it was -9.03% (active); in experiment [9] it was 107%; in experiment [10], -80.8% (active).

For `Nc1nc(-c2cccc([N+](=O)[O-])c2)c(N=Nc2ccc([N+](=O)[O-])cc2Cl)s1`, the growth was 19.6% in experiment [1]; 10.7% in experiment [2]; -3.18% (active) in [3]; 12.2% in [4]; -31.1% (active) in experiment [5]; 20.5% in [6]. In addition, the growth in [7] was -18.4% (active); in experiment [8], 16.9%; in [9] it was -8.89% (active); in [10], 4.9% (active).

On to `Cn1cc(-c2nnc(N)nc2-c2c[nH]c3ccc(F)cc23)c2cc(F)ccc21`, for which the growth in experiment [1] is 88.2%; in experiment [2], 48.6%; in experiment [3] it was 77.7%; in experiment [4] it was 78.3%; in [5], 98.7%; in experiment [6], 74.4%. Besides, the growth in experiment [7] was 59.4%; in experiment [8] it was 95.4%; in experiment [9], 121%; in experiment [10] it was 73.3%.

Consider `NS(=O)(=O)c1ccc(Nc2cc(-c3ccccc3)nc(SCC(=O)c3ccccc3)n2)cc1`, for which the growth in experiment [1] is 103%; in experiment [2], 98.1%; in experiment [3], 93%; in [4], 92.9%; in [5], 94.9%; in [6] it was 97.1%. The growth in experiment [7] was 99.6%; in [8], 101%; in [9], 99%; in [10] it was 98.4%.
